# High-throughput results deposited in PubChem by National Center for Advancing Translational Sciences (NCATS).
# Compounds with a hit are over-represented: about 9.3% of the library has one in this group of screens.
# ELG1 genotoxic: qHTS screen for small molecules that induce genotoxicity in human embryonic kidney (HEK293T) cells expressing luciferase-tagged ELG1. HEK293T ELG1-luciferase reporter, luminescence, 16 h. Potency, µM (series often up to 46 µM), inactives show top-dose activity change, positive = activation, usual class: activators. 1.3% of 330,000 active. AID 504466, 2011; further: % of control where 0% means no effect; nearly all actives have a fitted effect of over 60% in size
#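 HEK293T cells expressing luciferase-tagged ELG1 were treated with compound or DMSO for 16 hr at 37°C. Luciferase activity was then read after 30 min with ONE-Glo at room temperature; rising signal flags genetic stress.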
# ELG1 DNA repair: qHTS screen for small molecules that inhibit ELG1-dependent DNA repair in human embryonic kidney (HEK293T) cells expressing luciferase-tagged ELG1 | Potency, µM (top dose mostly 46.1 µM), without a hit: at the highest dose activity change, negative = inhibition, usual class: inhibitors | 2.3% of 330,000 active | HEK293T ELG1-luciferase reporter, luminescence, 16 h; DNA damage induced by 5-fluorouridine | AID 504467, 2011; further: on the % scale 0 is the no-effect control and ±100 the full control effect; nearly all actives have a fitted effect of over 55% in size
#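 Quantitative HTS, concentration-response format. 2,000 cells/well co-treated with 5-fluorouridine and compound, 16 hr in 5% CO2 at 37 °C; ONE-Glo luminescence read after 30 min.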
# Rab9 promoter act: qHTS Assay for Rab9 Promoter Activators | Huh7 Rab9 promoter-luciferase reporter, luminescence, 24 h | Potency, µM (series often up to 9.22 µM), for inactives: top-dose activation, negative = inhibition, actives largely listed as activators | 2.8% of 320,000 active | AID 485297, 2010; further: % of control where 0% means no effect; nearly all actives have a fitted effect of over 60% in size
#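 Stable Rab9-luc Huh7, 1500 cells/well, 2 h settle; cmpd in DMSO, 24 h, 37 °C/5% CO2; luciferase reagent 10 min RT; luminescence.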
# NPC1 prom act: qHTS Assay for NPC1 Promoter Activators; Potency, µM (titrated, usually from 9.22 µM), for inactives: at the top dose activation, actives largely listed as activators; AID 485313, 2010; Huh7 NPC1 promoter luciferase reporter, 24 h; 2.4% of 320,000 active; further: % of control where 0% means no effect; nearly all actives have a fitted effect of over 60% in size
#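 Cells: Huh7 expressing luciferase under the NPC1 promoter, 1500/well. Seeded 2 h, compound added, incubated 24 h at 37 °C. Luciferase reagent, 10 min ambient, then luminescence.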
# FLuc counter: qHTS profiling assay for firefly luciferase inhibitor/activator using purifed enzyme and Km concentrations of substrates (counterscreen for miR-21 project). Luciferin 4-monooxygenase (Photinus pyralis), P08659. purified FLuc, Km substrates, luminescence inhibition. Potency, µM (doses to about 57.5 µM), inactives show at the top dose activity change, negative = inhibition, most hits filed as inhibitors. 6.9% of 360,000 active. AID 588342, 2011;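 further: plate controls were vehicle for no effect and reference inhibitor for full effect; nearly all actives have a fitted effect of over 55% in size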
# Target sequence (P08659 whole entry, looked up): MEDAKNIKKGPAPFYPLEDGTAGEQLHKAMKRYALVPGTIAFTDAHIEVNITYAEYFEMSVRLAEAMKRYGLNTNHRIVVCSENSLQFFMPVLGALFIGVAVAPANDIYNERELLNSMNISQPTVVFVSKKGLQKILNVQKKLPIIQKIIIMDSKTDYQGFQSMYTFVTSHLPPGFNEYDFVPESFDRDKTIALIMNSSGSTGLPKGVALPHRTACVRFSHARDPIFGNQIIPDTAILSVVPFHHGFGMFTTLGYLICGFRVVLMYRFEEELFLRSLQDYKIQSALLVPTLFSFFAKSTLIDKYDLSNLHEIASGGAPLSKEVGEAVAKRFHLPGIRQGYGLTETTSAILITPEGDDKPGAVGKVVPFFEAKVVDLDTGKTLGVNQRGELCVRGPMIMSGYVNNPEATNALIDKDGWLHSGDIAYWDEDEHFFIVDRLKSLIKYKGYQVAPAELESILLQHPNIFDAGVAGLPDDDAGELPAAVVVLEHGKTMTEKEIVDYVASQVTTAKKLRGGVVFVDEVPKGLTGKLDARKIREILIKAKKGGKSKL
#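 Purified P. pyralis luciferase, 10 nM final, with Km-level 10 uM D-luciferin and 10 uM ATP in 50 mM Tris acetate pH 7.5, 10 mM Mg acetate, 0.01% Tween-20, 0.05% BSA; 6-point qHTS titration about 60 µM downward; luminescence read.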
# SMN2 splice up: qHTS Assay for Enhancers of SMN2 Splice Variant Expression | AID 1458, 2008 | HEK293 SMN2-luciferase splicing reporter, luminescence, 30-36 h | Potency, µM (top dose mostly 46.1 µM), inactives show at the top dose activity change, positive = activation, hits mostly activators | 2.8% of 210,000 active; further: % of control where 0% means no effect; nearly all actives have a fitted effect of over 55% in size
#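 qHTS luciferase splicing reporter: luminescence rises when SMN2 exon 7 is included in transfected HEK293 cells. Compound exposure lasted 30-36 h at 37C, with 4.5 mM final sodium butyrate as control, followed by a ONE-Glo read.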
# Numbers without * were called inactive; ? = inconclusive; nt = no result given; [ ] = another dose, or the depositor's remark. The call rests on the fitted dose curve; in most records, active means well fitted curve in the direction sought with a large enough effect; inconclusive means small, poorly fitted or top-dose-only effect, or another doubt; inactive means no such curve, though single readings can be large; an effect the other way counts as inactive or inconclusive. Potency means the concentration at half of the fitted maximal effect.
SMILES,ELG1 genotoxic,ELG1 DNA repair,Rab9 promoter act,NPC1 prom act,FLuc counter,SMN2 splice up
Cc1[nH]c2ccccc2c1-c1cc(-c2cc(-c3c(C)[nH]c4ccccc34)nc(N)n2)nc(N)n1,nt,nt,nt,nt,nt,-3%[9.22 µM]
COc1ccc(N(CC(=O)Nc2cccc(N(C)S(C)(=O)=O)c2)S(=O)(=O)c2ccc(C)cc2)cc1,-5%,?,-3%,-1%,0%,nt
O=C(O)C(=Cc1ccnc2ccccc12)C(=O)O,nt,nt,nt,nt,nt,-5%[9.22 µM]
COc1ccc(C(=O)NCC(=O)OCCCOC(=O)CNC(=O)c2ccc(OC)c(OC)c2)cc1OC,5%,-3%,-1%,-2%,-1%,nt
Cc1cccc(OCC(=O)N/N=C/c2cccn2C)c1,3%,2%,-6%,-4%,-16%,nt
Cc1cc(-c2ccccc2)nc(-c2ccccc2)c1C,21µM*,?,?,12%,0.17µM*,nt
COc1cc(CC(=O)Nc2ccc(S(=O)(=O)NC3=NCCCCC3)cc2)cc(OC)c1OC,2%,10%,0%,-1%,1%,2%
Cc1cccc(N2CCN(C(=O)c3ccc(CS(=O)(=O)c4ccccc4C)o3)CC2C)c1 (configuration not stated),-11%,9.2µM*,-13%,-15%,-2%,-47%
Oc1c(C=Nc2ccccc2Cl)[nH]c2ccccc12,?,?,3.5µM*,2.8µM*,?,nt
Cc1ccc(-c2cc(C(=O)NCc3cnn(C)c3)c3cc(Br)ccc3n2)cc1,?,15%,24%,4%,1.1µM*,-3%
COc1cc(C(=O)Nc2nc3ccccc3[nH]2)ccc1OC(F)F,?,?,2.8µM*,1.4µM*,11µM*,nt
Cc1cc(C=C2C(=O)c3ccccc3C2=O)c(C)n1-c1ccc(Cl)cc1,4.6µM*,?,3%,8%,0.67µM*,-60%
CC1C/C(=C/c2cccs2)C(=O)/C(=C/c2cccs2)C1 (configuration not stated),0%,?,8%,-1%,?,-16%
CCCCN=Cc1sc2ccc(OCC)cc2c1O,14%,?,24%,17%,21µM*,16%
O=C(Nc1nc2ccc([N+](=O)[O-])cc2s1)c1c(F)cccc1F,-1%,?,19%,23%,8.5µM*,?
Cc1ccc(OCc2cc(C(=O)N3CC4C[C@@H]5CC3C[C@H](C4)C5)no2)cc1C,?,?,1.4µM*,3.5µM*,8.5µM*,nt
CSc1ccccc1NC(=O)COc1ccc(Cl)cc1Cl,5%,?,-1%,-1%,?,nt
Cc1ccc2oc(=O)c(-c3nc4ccc(C)cc4[nH]3)cc2c1,nt,nt,nt,nt,3%,nt
Cc1cccc2cc(C3CC(c4cccs4)=NN3S(C)(=O)=O)c(Cl)nc12 (configuration not stated),-6%,?,-4%,-3%,0%,nt
CCC(=O)c1ccc(OCC(=O)N2CCN(c3ncccn3)CC2)cc1,-6%,10%,-4%,1%,0%,nt
C/C(=N\Nc1ccc(Cl)c(C(=O)O)c1)c1cccc2ccccc12,27%,?,16%,4%,?,nt
Cn1cc(/C=N/Nc2ccccc2)c2ccccc21,?,4%,?,14%,13µM*,?
Oc1[nH]c2ccccc2c1/C=N/c1nccs1,8%,?,?,?,12µM*,?
CC(=O)c1c(C)[nH]c(C(=O)Nc2ccc3c(c2)OCCO3)c1C,?,?,1.3µM*,1.8µM*,4.8µM*,5.6µM*
Cc1ccccc1Nc1c(-c2ccc(N3CCOCC3)cc2)nc2cnccn12,?,?,?,?,1.5µM*,nt
SMILES,ELG1 genotoxic,ELG1 DNA repair,Rab9 promoter act,NPC1 prom act,FLuc counter,SMN2 splice up
Cc1cccc(C)c1NC(=O)CSCc1cnn(-c2ccccc2)c1-n1cccc1,nt,nt,nt,nt,-10%,nt
CCN(CC)S(=O)(=O)c1ccc(NC(=O)C2CCCN(C(=O)c3ccc(Cl)cc3)C2)cc1 (configuration not stated),-4%,18µM*,0%,-5%,8%,-31%
O=C(Nc1nccs1)c1ccccn1,?,?,3.2µM*,?,?,?
O=C(Nc1cccc(NC(=O)c2ccco2)c1)c1ccccc1,0%,0%,3%,2%,?,nt
Cc1ccc(Oc2ncccc2NC(=O)CC2(CC(=O)O)CCCC2)c2c1CCC2,1%,11%,0%,1%,0%,nt
COc1ccc(NC(=O)Cc2cccc3ccccc23)cc1,3%,-5%,0%,0%,?,nt
CS(=O)(=O)Oc1ccc2c(c1)O/C(=C\c1cccc([N+](=O)[O-])c1)C2=O,-1%,18µM*,-1%,3%,-3%,nt
CCSc1nnc(NC(=O)c2cc(C)oc2C)s1,7.3µM*,?,?,?,17µM*,11µM*
Clc1ccc(-c2nc3n(n2)Cc2ccccc2-3)cc1,?,?,1.6µM*,3.2µM*,0.54µM*,0.5µM*
CC(C)(C)c1ccc(Oc2ccc(NC(=O)c3ccco3)cn2)cc1,-10%,-22%,-32%,-12%,?,nt
CCC(=O)Oc1ccc(-c2nc3ccccc3c(=O)o2)cc1,nt,nt,nt,nt,1.7µM*,-5%
Cc1ccc(-n2[nH]c(C)c(C=NC34CN5CN(CN(C5)C3)C4)c2=O)cc1C,nt,nt,nt,nt,-6%,12%
N#CCC(=O)N/N=C/c1ccc(OC2CSC2)cc1,4%,15%,8%,1%,-12%,5%
O=C1/C(=C/c2cccc([N+](=O)[O-])c2)Oc2cc(O)ccc21,0%,?,3%,13%,?,nt
Cc1ccc(S(=O)(=O)N2CCN(C(=O)c3cc(-c4ccc(Br)cc4)n[nH]3)CC2)c(C)c1,nt,nt,nt,nt,-3%,nt
CCn1nc(C)c(CNC(=O)CC2C(=O)NCCN2CC(C)C)c1C (configuration not stated),-1%,13%,-1%,8%,4%,nt
O=C(CNc1ccc2ccccc2c1)N/N=C/c1ccc(C(=O)O)cc1,3%,24%,2%,8%,27µM*,12%
CCOc1ccc2nc(/N=C/c3nc(-c4ccc(Br)cc4)oc3O)sc2c1,2%,?,17%,9%,-7%,17%
